An excerpt weighted towards active compounds, which were near 15% of everything screened.
12-LOX inh: Primary qHTS assay for inhibitors of human arachidonate 12S-lipoxygenase (ALOX12): Round 2. Polyunsaturated fatty acid lipoxygenase ALOX12 (Homo sapiens), P18054. purified 12hLO, xylenol orange hydroperoxide absorbance. Potency, µM (highest dose often 108 µM), inactives show at the top dose activity change, negative = inhibition, most hits filed as inhibitors. 1.1% of 580,000 active
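Purified human 12hLO at 150 nM in 25 mM Hepes, 0.01% Triton X-100, pH 7.0, preincubated 15 min at room temperature with compound. Reaction started with 40 uM arachidonic acid, 30 min at room temperature. Hydroperoxide measured by Fe-xylenol orange, 573/405 nm absorbance ratio.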
RORg inh: qHTS for inhibitors of ROR gamma transcriptional activity. Potency, µM (series often up to 53.6 µM), for the others: top-dose activity change, negative = inhibition, actives largely listed as inhibitors. Drosophila S2 Gal4-RORgamma UAS-luciferase reporter, 20 h. Nuclear receptor ROR-gamma (Mus musculus), P51450. 5.4% of 310,000 active. AID 2551, 2010; further: nearly all actives have a fitted effect of over 60% in size
Target sequence (P51450 whole entry, looked up, the tested form may be a part): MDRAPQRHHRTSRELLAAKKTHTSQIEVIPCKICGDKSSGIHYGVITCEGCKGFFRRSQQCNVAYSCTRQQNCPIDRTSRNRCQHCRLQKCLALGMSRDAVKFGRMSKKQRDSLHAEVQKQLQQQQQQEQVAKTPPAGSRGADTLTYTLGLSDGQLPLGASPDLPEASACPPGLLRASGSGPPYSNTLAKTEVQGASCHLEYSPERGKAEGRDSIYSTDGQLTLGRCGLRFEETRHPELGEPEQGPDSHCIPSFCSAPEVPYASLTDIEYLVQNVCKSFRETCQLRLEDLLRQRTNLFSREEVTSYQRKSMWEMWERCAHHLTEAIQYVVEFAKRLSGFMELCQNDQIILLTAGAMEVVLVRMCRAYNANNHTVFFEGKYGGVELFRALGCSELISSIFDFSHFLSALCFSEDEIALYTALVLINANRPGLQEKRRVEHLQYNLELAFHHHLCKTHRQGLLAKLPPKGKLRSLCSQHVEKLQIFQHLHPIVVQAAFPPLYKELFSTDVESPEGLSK
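Luminescence from a UAS-regulated Photinus luciferase reporter in stably transfected Drosophila Schneider cells is measured; decreased signal marks ROR gamma inhibition. Fusion expression is induced by 700 uM copper sulfate for 20 hr.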
ELG1 DNA repair: qHTS screen for small molecules that inhibit ELG1-dependent DNA repair in human embryonic kidney (HEK293T) cells expressing luciferase-tagged ELG1. AID 504467, 2011. HEK293T ELG1-luciferase reporter, luminescence, 16 h; DNA damage induced by 5-fluorouridine. 2.3% of 330,000 active. Potency, µM (top dose mostly 46.1 µM), without a hit: at the highest dose activity change, negative = inhibition, usual class: inhibitors; further: nearly all actives have a fitted effect of over 55% in size
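HEK293T cells expressing luciferase-tagged ELG1 (2,000/well) received 5-Fluorouridine plus compound or DMSO for 16 hr at 37 °C. Luciferase was read by ONE-Glo luminescence after 30 min at room temperature.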
DT40 TDP1 CPT: qHTS for Inhibitors of human tyrosyl-DNA phosphodiesterase 1 (TDP1): qHTS in cells in presence of CPT; chicken DT40 Tdp1-/-;hTDP1 cells + 20 nM CPT, ATP luminescence, 48 h; Potency, µM (highest dose often 46.2 µM), for the others: at the highest dose activity change, negative = growth inhibition, usual class: inhibitors; 12% of 420,000 active; further: nearly all actives have a fitted effect of over 55% in size
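Chicken DT40 Tdp1-/- cells stably complemented with human TDP1 were seeded at 400 cells/well in medium containing 20 nM camptothecin, exposed to pin-transferred compounds, and grown at 37 °C for at least 48 hr. Viability was read as ATP luminescence.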
DT40 TDP1 no CPT: qHTS for Inhibitors of human tyrosyl-DNA phosphodiesterase 1 (TDP1): qHTS in cells in absence of CPT; AID 686978, 2013; Potency, µM (highest dose often 46.2 µM), inactives show at the top dose activity change, negative = growth inhibition, usual class: inhibitors; DT40 Tdp1-/- hTDP1 cells, no CPT, ATP luminescence, 48 h; 15% of 420,000 active; further: nearly all actives have a fitted effect of over 55% in size
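Seeded 400 DT40-hTDP1 cells/well (vehicle DMSO, no 20 nM CPT); pinned compounds; ≥48 hr at 37 °C; CellTiter-Glo luminescence as viability measure.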
VP16 counter: VP16 counterscreen qHTS for inhibitors of ROR gamma transcriptional activity. Drosophila S2 Gal4-VP16 UAS-luciferase, luminescence, 20 h. Potency, µM (titrated, usually from 53.6 µM), for inactives: top-dose activity, negative = inhibition, usual class: inhibitors. 3.5% of 310,000 active;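 further: Gal4-VP16 expression switched on by copper sulfate through the metallothionein promoter; nearly all actives have a fitted effect of over 50% in size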
An asterisk follows results filed as active; i = inactive; u = inconclusive; x = not tested or not shown; [ ] = remark or other dose. The call rests on the fitted dose curve; in most records, active means well fitted curve in the direction sought with a large enough effect; inconclusive means small, poorly fitted or top-dose-only effect, or another doubt; inactive means no such curve, though single readings can be large; an effect the other way counts as inactive or inconclusive. On the % scale 0 is the no-effect control and ±100 the full control effect; potency means the concentration at half of the fitted maximal effect.

SMILES	12-LOX inh	RORg inh	ELG1 DNA repair	DT40 TDP1 CPT	DT40 TDP1 no CPT	VP16 counter
CCCSc1nnc(Cn2c(=O)sc3ccccc32)n1-c1ccccc1	359%	20%	u	u	18µM*	5%
CC(C)NC(=O)C[C@@H]1CCNC[C@@H]1Cc1cc(CSc2ccccc2)on1	29%[176 µM]	x	x	x	x	x
COc1ccc(N(Cc2cc(CN3CCOCC3)cs2)S(=O)(=O)c2ccc(F)cc2)cc1	-5%	x	x	x	x	x
Fc1ccc(NC(=S)N2N=CCC2c2ccccc2)cc1 (configuration not stated)	-22%	3.5µM*	u	-3%	5%	7.9µM*
NNC(=O)c1ccc(COc2ccc3c(c2)CCC3)cc1	-8%	u	u	-29%	u	-29%
COc1ccc(N2CCN(CCCn3ccc(NC(=O)OCc4ccccc4)nc3=O)CC2)cc1	-17%	x	x	23µM*	12µM*	x
O=c1c2ccccc2sn1-c1ccccc1	0.56µM*	3.5µM*	u	2.6µM*	2.9µM*	2.8µM*
c1ccc(-c2ccn[nH]2)cc1	36%	x	x	x	x	x
CCOc1ccc2oc(-c3ccccc3)c(C(=O)N3CCN(C)CC3)c2c1	-18%	1%	u	23µM*	u	4%
N/C(=N\OC(=O)c1ccc(Cl)cc1[N+](=O)[O-])c1ccccn1	9%	-21%	u	u	u	-26%
CCn1c(SCC(=O)Nc2cccc(C(=O)O)c2)nnc1-c1cc2ccccc2o1	18%	x	x	x	x	x
Cc1cc(C(=O)N2CCN(c3ccccc3)CC2)c2c(C)nn(-c3cccc(F)c3)c2n1	-28%	x	x	u	16µM*	x
COc1ccc(C(=O)Nc2sc3c(c2C(N)=O)CCC(C)C3)c(OC)c1OC (configuration not stated)	-30%	x	x	x	x	x
CC1CC(C)CN(C(=S)SCc2nc(N)nc(Nc3ccccc3)n2)C1 (configuration not stated)	u	5.6µM*	u	u	u	u
N#CCCN(C(=O)COC(=O)c1nn(-c2ccccc2)c(=O)c2ccccc12)c1ccccc1	-2%	x	x	x	x	x
CC(CCc1ccccc1)NC(=O)c1ccc2nc(N3CCOCC3)sc2c1 (configuration not stated)	13%	35%	u	u	u	-14%
COc1cccc(CN(C)Cc2cccn2C)c1	-8%[176 µM]	x	x	x	x	x
NNc1nc2c(Cl)ccc(Cl)c2s1	u	11µM*	0%	-11%	u	18µM*
CCOc1cc2c(C#N)c(N3CCCCC3)nc(N)c2c(N)n1	19%	-21%	1%	u	u	-1%
Cc1cc(C)nc(-n2nc(C)cc2NC(=O)CNC2CCCCC2)n1	-15%	2.5µM*	15%	-15%	-16%	6.3µM*
CCOC(=O)Nc1cccc(C#N)c1	3%	x	x	x	x	x
Cc1ccc(C)c(NC(=O)N2CC=C(c3c[nH]c4ccccc34)CC2)c1	-6%	x	x	u	u	x
O=C(NCc1ccc(F)cc1)C1c2ccccc2C(=O)N(Cc2ccccc2)C12CCCC2 (configuration not stated)	-16%	x	x	x	x	x
CCNC(=O)C1(C)CCN(Cc2cccc(Oc3ccccc3)c2)C1 (configuration not stated)	-24%	x	x	u	16µM*	x
CCN(Cc1ccccc1)C(=O)Cn1c(=O)cc(C)c2c(C)nn(-c3cccc(F)c3)c21	-30%	x	x	18µM*	21µM*	x
SMILES	12-LOX inh	RORg inh	ELG1 DNA repair	DT40 TDP1 CPT	DT40 TDP1 no CPT	VP16 counter
O=C(NC(C1CC1)C1CC1)c1ccccc1Cl	-7%	x	x	x	x	x
C[C@@H](NC(=O)C12CC3CC(CC(C3)C1)C2)c1onc(-c2ccccc2)c1C(=O)O	24%[176 µM]	x	x	x	x	x
COc1ccc(CNC(=O)C2CCCN(c3ncnc4c3nc3n4CCCCC3)C2)cc1 (configuration not stated)	x	-1%	-21%	18µM*	u	3%
Cn1c(=O)c2c(nc(NC3CCCCC3)n2CC(O)COc2ccccc2)n(C)c1=O (configuration not stated)	1%	-15%	u	u	23µM*	-18%
C=C1CCC[C@]2(C)C[C@H]3OC(=O)C(CNC(C)(CO)CO)[C@H]3CC12 (some centres not stated)	9%	-26%	u	u	21µM*	-29%
COc1cc(S(=O)(=O)NCc2ccncc2)ccc1Br	-30%	27%	u	8.2µM*	9.2µM*	7.1µM*
COc1ccc(Cl)cc1NC(=O)CSc1nc(Nc2ccccc2)nc(N2CCOCC2)n1	94%	12%	-8%	u	18µM*	-1%
CC(=O)N1CCN(c2ncnc3c2c(-c2ccccc2)cn3-c2cccc(C)c2)CC1	-12%	x	x	x	x	x
COc1ccc(CCN2C(=O)CC(N3CCOCC3)C2=O)cc1OC (configuration not stated)	7%	-13%	2%	60%	4%	-12%
CC1=C(C(=O)Nc2ccc(C(=O)N3CCN(c4cccc(Cl)c4)CC3)cc2)SCCO1	-18%	31%	-17%	u	-22%	2%
S=c1[nH]cc(-c2ccccc2)n1-c1ccccc1	u	3.5µM*	1%	-14%	-15%	4µM*
COc1ccc(C)cc1NC(=O)CNC(=O)CNc1ccc(F)c(NC(C)=O)c1	-14%	x	x	x	x	x
COc1ccc(-c2cc(C(=O)N/N=C/c3cc(OC)c(OC)cc3OC)c3ccccc3n2)cc1	91%	x	x	10µM*	9.2µM*	x
CCc1ccccc1NC(=O)C(=O)c1c[nH]c2ccccc12	-30%	x	x	x	x	x

Compound activity: PubChem, National Center for Advancing Translational Sciences (NCATS)
